# Assay results from PubChem BioAssay AID686978 (National Center for Advancing Translational Sciences (NCATS), 2013).
# Several values for one entry are separate records, joined by “and”; a condition that tells them apart may be missing. Equal entries are not always repeated. Among all 420,000 compounds or so, about 64,000 (15%) were called active. About 27% were inconclusive and are not listed. Calls come from the whole dose curve; as a rule, active = well fitted inhibition curve with a large enough effect; inconclusive = small, poorly fitted or top-dose-only effect; inactive = flat fitted curve, though single readings scatter. Not all results are given here. Entries that show only a call come without a potency.
# Experiment: qHTS for Inhibitors of human tyrosyl-DNA phosphodiesterase 1 (TDP1): qHTS in cells in absence of CPT; note: nearly all actives have a fitted effect of over 55% in size
# Conditions: DT40 Tdp1-/- hTDP1 cells, no CPT, ATP luminescence, 48 h; activity change, negative = growth inhibition: at 46.2 µM (top of the series)
# Procedure, shortened: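 A cellular qHTS used chicken DT40 cells lacking endogenous Tdp1 but carrying stably transfected human TDP1. Compounds were applied without camptothecin, and cell growth kinetics were judged by ATP-dependent luminescence after ≥48 hr.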
# Potency is the fitted concentration of half-maximal effect.
row,SMILES,Potency
1,CCC(=O)c1ccc(OCC(O)CN2CCN(c3cccc(C(F)(F)F)c3)CC2)cc1 (stereo unspecified),25.9 µM (active)
2,O=C(O)CSCc1nc2ccccc2s1,inactive
3,Nc1nc(CSc2nnnn2-c2ccccc2)nc(Nc2ccccc2)n1,inactive
4,NS(=O)(=O)c1cccc(NC(=O)COC(=O)/C=C/c2ccco2)c1,inactive
5,N#Cc1c(C(F)(F)F)cc(-c2ccccc2)nc1SCC(=O)N1CCOCC1,inactive
6,COc1ccc(Nc2ncc(C(=O)Nc3cc(C)ccc3OC)c3ccccc23)cc1,23.1 µM (active)
7,Cn1c(C(=O)NCCN2CCc3ccccc3C2)cc2c(=O)[nH]c3ccccc3c21,16.4 µM (active)
8,COCCNC(=O)C1CCN(C(=O)C2CC(=O)N(c3ccc(C)cc3)C2)CC1 (stereo unspecified),inactive
9,Cc1noc(C)c1C(=O)OCC(=O)N1CCN(S(=O)(=O)c2ccc3ccccc3c2)CC1,inactive
10,CC1CN(C(=S)Nc2ccc(Br)cc2Cl)CC(C)O1 (stereo unspecified),inactive
11,Cc1ccc(C(=O)CSc2nnc(Cn3nnc4ccccc43)n2C)cc1,inactive
12,COc1cccc(CNC(=O)CCC2CCCN(C(=O)c3cc(C)[nH]n3)C2)c1 (stereo unspecified),inactive
13,Cc1ccc(NC(=O)CN2CCc3ccccc3C2)cc1C,inactive
14,COc1ccc(S(=O)(=O)NCCc2cc3ccc(C)c(C)c3[nH]c2=O)cc1,8.2 µM (active) and 23.1 µM (active)
15,CCc1nc2ccc(C(=O)N(C)CCN(C)C)cn2c1N(CC)CCOC,inactive
16,CC(=O)Nc1ccc(/C=N/Nc2ccc(C(=O)c3c(C)cc4ccccn34)cc2[N+](=O)[O-])cc1,11.6 µM (active)
17,COc1ccc(S(=O)(=O)NC(C)C(=O)Nc2cccc([N+](=O)[O-])c2)cc1 (stereo unspecified),inactive
18,COc1ccccc1CC(=O)Nc1ccc([N+](=O)[O-])cc1OC,inactive
19,CC(C)(C)NC(=O)Cn1cnc([N+](=O)[O-])n1,inactive
20,Cc1cc(C)n2nc(C(=O)OC(C)C(=O)c3cc(C)c(C)cc3C)nc2n1 (stereo unspecified),inactive
21,COc1ccc(CCNC(=O)CCCCn2c(=O)[nH]c3ccccc3c2=O)cc1OC,inactive
22,CSc1ccc(C#N)cc1NC(=O)c1ccc(Cl)cc1,inactive
23,Cc1ccc(NC(=O)c2sccc2C)cc1[N+](=O)[O-],inactive
24,C/C(=N/OC(=O)c1ccc(Br)cc1)c1ccc(C)cc1,inactive
25,Cc1cc(NS(=O)(=O)c2ccc(NC(=O)C(C)Oc3cccc(C)c3C)cc2)nc(C)n1 (stereo unspecified),inactive
26,Cc1cc(NC(=O)CN2CCC(O)(c3cccc(F)c3)CC2)no1,inactive

row,SMILES,Potency
1,Cc1cccc([C@H]2[C@@H]3C=CC[C@@H](C)[C@@H]3C(=O)N2Cc2ccccc2)c1,14.6 µM (active)
2,Cc1cccc(-n2ncc(Cl)c(Cl)c2=O)c1,4.11 µM (active)
3,C[C@H]1CN([C@@H](C)CO)C(=O)CCCn2cc(nn2)CO[C@@H]1CN(C)S(=O)(=O)c1cccc(C#N)c1,inactive
4,Cc1nnc(SC(C(=O)Nc2cc(Cl)cc(Cl)c2)c2ccccc2)[nH]c1=O (stereo unspecified),inactive
5,Cc1ccc(-n2nc(C)c(C(=O)O)c2-n2cccc2)cc1,inactive
6,NC(=O)CSc1nnc(NC(=O)c2ccc3ccccc3c2)s1,inactive
7,COCC1CCCN(C(=O)c2ccc3oc(C(C)C)nc3c2)C1 (stereo unspecified),inactive
8,CC(C)NC(=O)NC(=O)COC(=O)c1ccc(NC(=O)CC#N)cc1,inactive
9,Cc1nc(SCc2ccc(F)cc2)c([N+](=O)[O-])[nH]1,inactive
10,COc1cc(C2C3=C(CCCC3=O)OC3=C2C(=O)CCC3)ccc1OCC(=O)Nc1ccccc1,inactive
11,CN1CCN(CC(=O)Nc2cccc([N+](=O)[O-])c2)CC1,inactive
12,O=C(NCCc1ccccc1)c1ccc(OCCOc2ccccc2)cc1,inactive
13,COc1cc(Cl)c(S(=O)(=O)N2CCN(Cc3ccc4c(c3)OCO4)CC2)cc1Cl,inactive
14,COc1ccc(-n2c(C)cc(C(=O)CN3C(=O)NC4(CCc5ccccc54)C3=O)c2C)cc1 (stereo unspecified),18.4 µM (active)
15,Cn1c(SCC(=O)Nc2ccc(Cl)cc2)nc(O)cc1=O,inactive
16,CCOC(=O)CCNC(=O)N1CCCC(C(=O)c2ccccc2SC)C1 (stereo unspecified),inactive
17,COc1ccc(N/C=C(\C2OC(=O)c3ccccc32)[N+](=O)[O-])cc1 (stereo unspecified),23.1 µM (active)
18,Cc1sc2ncnc(SCC(=O)NC3CCS(=O)(=O)C3)c2c1C (stereo unspecified),inactive
19,CC1CCCC(N2CCN(C(=O)c3ccc(F)cc3)CC2)C1 (stereo unspecified),inactive
20,CC1CN(C(=O)c2ccccc2NS(=O)(=O)c2cccc([N+](=O)[O-])c2)CC(C)O1 (stereo unspecified),inactive
21,CC(C)=CCC/C(C)=C/CC/C(C)=C/CC/C(C)=C/CO,inactive
22,Cc1cc(Nc2ccccc2)nc(N)n1,inactive
23,Cc1cccc(OCCSc2nc3ccc(NC(=O)COc4ccccc4C)cc3s2)c1,inactive
24,CCOC(=O)C1=C(C)NC(C)=C(C(=O)OCC)C1C1=COCCO1,inactive
25,O=C(NC1CCCC1)C(c1ccco1)N(C(=O)c1csnn1)c1ccccc1 (stereo unspecified),inactive
